# In PubChem BioAssay:
# Activity calls are given as the source filed them.
# Key:
# [1] = small molecules captured by biotinylated probe aFSTL3 – biochemical, small-molecule microarray, fluorescence 635/667, stem cell growth factor project, primary screen (AID 1064); settings: higher = more signal;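 note: measures binding of the biotinylated anti-FSTL3 antibody to printed compounds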
# [2] = binders from COS7 lysate, DM2A8 probe, primary screen, torsin A project, cell lysate, small-molecule microarray, fluorescence 635/667 (AID 1065); settings: higher = more signal, COS7 lysate expressing mutant human TOR1A
# [3] = small molecules captured by biotinylated probe aFGF2 – biochemical, small-molecule microarray, fluorescence 635/667, stem cell growth factor project, primary screen (AID 1067); settings: higher = more signal;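 note: measures binding of biotinylated aFGF2 protein to printed compounds on slides; z-score merges feature fluorescence and signal-to-noise across triplicate slides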
# [4] = small molecules captured by biotinylated probe aFGF10 – biochemical, small-molecule microarray, fluorescence 635/667, stem cell growth factor project, primary screen (AID 1071); settings: higher = more signal;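 note: score merges 667 nm spot intensity and signal to noise from triplicate slides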
# [5] = molecular target: Neurogenic locus notch homolog protein 2 (Homo sapiens) (UniProt Q04721); assay: small molecules binding Notch2 protein – biochemical, small-molecule microarray, 635 nm fluorescence, stem cell growth factors, primary screen (AID 1073); settings: higher = more signal
# Sequence of Neurogenic locus notch homolog protein 2 (Homo sapiens) (Q04721 whole entry, looked up, canonical isoform): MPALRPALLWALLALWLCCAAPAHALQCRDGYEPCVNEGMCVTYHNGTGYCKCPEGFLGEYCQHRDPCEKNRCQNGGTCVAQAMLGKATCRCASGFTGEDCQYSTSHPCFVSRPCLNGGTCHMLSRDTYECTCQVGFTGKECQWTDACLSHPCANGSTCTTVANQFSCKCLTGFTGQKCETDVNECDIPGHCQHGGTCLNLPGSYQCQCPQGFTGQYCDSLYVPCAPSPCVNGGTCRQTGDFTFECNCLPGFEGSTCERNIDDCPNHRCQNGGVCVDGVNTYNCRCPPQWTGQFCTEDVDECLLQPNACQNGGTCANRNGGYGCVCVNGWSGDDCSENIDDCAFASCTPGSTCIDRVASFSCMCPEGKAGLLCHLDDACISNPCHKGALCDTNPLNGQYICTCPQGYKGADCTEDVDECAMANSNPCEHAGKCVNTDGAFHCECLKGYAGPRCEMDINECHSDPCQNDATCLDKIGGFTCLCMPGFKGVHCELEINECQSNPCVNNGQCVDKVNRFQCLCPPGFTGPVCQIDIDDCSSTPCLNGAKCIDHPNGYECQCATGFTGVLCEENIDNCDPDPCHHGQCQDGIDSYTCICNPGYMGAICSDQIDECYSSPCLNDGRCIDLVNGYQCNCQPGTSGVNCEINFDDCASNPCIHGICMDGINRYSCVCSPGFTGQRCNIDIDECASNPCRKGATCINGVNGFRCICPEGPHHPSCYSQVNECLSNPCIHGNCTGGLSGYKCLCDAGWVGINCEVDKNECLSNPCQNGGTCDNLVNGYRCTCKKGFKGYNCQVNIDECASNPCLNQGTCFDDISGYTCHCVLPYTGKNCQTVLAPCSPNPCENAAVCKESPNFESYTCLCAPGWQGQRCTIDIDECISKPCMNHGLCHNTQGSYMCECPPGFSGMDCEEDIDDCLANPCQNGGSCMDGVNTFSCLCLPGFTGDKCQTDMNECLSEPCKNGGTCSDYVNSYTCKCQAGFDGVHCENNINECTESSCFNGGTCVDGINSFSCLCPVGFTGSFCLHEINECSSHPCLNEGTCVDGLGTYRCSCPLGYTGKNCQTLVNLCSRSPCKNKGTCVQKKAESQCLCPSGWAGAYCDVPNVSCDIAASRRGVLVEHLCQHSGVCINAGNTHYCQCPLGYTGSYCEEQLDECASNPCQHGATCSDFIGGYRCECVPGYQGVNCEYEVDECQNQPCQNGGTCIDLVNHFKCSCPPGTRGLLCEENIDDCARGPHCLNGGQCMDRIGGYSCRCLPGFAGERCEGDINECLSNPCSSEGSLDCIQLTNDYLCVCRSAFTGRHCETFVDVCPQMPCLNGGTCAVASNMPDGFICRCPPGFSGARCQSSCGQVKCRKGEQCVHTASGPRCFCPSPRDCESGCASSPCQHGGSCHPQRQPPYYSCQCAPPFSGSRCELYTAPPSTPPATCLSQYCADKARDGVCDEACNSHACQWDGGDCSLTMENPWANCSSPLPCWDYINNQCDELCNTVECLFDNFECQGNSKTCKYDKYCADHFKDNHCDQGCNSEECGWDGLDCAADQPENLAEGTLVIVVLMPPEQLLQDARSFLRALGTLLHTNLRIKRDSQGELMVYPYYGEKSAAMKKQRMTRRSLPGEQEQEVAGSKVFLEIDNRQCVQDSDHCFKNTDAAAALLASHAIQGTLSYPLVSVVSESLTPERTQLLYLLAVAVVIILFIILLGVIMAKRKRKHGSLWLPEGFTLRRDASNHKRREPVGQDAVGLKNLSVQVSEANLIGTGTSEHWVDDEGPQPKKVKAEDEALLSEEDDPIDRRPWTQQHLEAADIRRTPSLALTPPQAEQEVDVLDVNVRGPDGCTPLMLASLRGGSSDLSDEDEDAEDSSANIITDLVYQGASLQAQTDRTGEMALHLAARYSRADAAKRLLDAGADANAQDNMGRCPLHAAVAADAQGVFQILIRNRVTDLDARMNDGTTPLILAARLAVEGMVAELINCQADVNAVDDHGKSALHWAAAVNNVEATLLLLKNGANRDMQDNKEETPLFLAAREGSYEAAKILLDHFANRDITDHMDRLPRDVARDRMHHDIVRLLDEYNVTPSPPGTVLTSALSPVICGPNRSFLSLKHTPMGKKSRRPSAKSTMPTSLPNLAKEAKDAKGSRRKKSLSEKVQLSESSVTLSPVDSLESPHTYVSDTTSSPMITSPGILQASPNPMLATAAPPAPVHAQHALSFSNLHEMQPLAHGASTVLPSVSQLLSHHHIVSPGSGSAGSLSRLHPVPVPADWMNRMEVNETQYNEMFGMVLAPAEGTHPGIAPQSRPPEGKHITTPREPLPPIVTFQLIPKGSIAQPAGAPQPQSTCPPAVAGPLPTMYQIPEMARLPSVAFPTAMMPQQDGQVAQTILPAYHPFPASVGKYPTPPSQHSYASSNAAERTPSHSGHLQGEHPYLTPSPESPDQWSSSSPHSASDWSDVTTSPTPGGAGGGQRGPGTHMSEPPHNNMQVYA
# [6] = molecular target: Pro-neuregulin-1, membrane-bound isoform (Homo sapiens) (UniProt Q02297); assay: small molecules binding neuregulin-1 protein – biochemical, small-molecule microarray, fluorescence 635/667, psychiatric disease protein project, primary screen (AID 1075); settings: NRG1 binding, 635 nm fluorescence, higher = more signal;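 note: score combines 667 nm spot fluorescence with signal to noise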
# Sequence of Pro-neuregulin-1, membrane-bound isoform (Homo sapiens) (Q02297 whole entry, looked up, the tested form may be a part, canonical isoform): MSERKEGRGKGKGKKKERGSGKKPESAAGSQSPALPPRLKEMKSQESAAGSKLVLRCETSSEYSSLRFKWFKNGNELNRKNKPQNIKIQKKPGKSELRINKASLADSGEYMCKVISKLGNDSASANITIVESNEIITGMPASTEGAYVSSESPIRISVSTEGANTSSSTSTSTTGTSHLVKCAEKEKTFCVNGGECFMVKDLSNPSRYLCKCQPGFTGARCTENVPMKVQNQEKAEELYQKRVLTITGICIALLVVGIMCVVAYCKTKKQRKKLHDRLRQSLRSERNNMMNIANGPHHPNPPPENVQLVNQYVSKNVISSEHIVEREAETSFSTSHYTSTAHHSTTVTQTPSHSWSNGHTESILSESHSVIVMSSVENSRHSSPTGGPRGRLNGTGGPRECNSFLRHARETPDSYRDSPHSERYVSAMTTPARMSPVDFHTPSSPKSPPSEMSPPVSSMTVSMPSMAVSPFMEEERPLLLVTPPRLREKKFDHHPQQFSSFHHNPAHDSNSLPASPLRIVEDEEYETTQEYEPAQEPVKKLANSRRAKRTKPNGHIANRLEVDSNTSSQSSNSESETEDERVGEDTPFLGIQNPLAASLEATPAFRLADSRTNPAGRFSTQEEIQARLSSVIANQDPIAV
# [7] = tested on: Neuregulin-1 EGF-like domain; assay: small molecules binding NRG1 EGF domain – biochemical, small-molecule microarray, 635 nm fluorescence, primary screen (AID 1081); settings: higher = more signal;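 note: binding of the protein to compounds printed on small-molecule microarray slides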
# [8] = FRG1 expression reporter modulators in myotubes – cell-based, C2C12 myotubes, firefly/Renilla luciferase, luminescence, FRG1 inhibition for FSHD, primary screen (AID 1084); settings: FRG1 promoter luciferase, higher = more signal, called active from +8 up or from −8 down
# [9] = small molecules captured by biotinylated probe aFST – biochemical, small-molecule microarray, fluorescence 635/667, stem cell growth factor project, primary screen (AID 1086); settings: higher = more signal;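 note: score merges 667 nm fluorescence with signal-to-noise of each printed compound spot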
# [10] = binders of probe aHhip on microarray, primary screen, stem cell growth factor project, biochemical, small-molecule microarray, fluorescence 635/667 (AID 1087); settings: higher = more signal;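 note: score merges spot fluorescence at 667nm with spot signal to noise ratio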
Compound,composite z-score [1],composite z-score [2],composite z-score [3],composite z-score [4],composite z-score [5],composite z-score [6],composite z-score [7],z-score [8],composite z-score [9],composite z-score [10]
C[C@H]1CC[C@H]2C(=O)O[C@H](CO)CN2[C@@H]1c1ccc(Br)cc1,-0.334,0.544,-0.166,0.051,-0.288,-0.102,-0.238,1.11 (inactive),-0.148,0.2
O=C1C[C@H](c2ccccc2)[C@H](c2ccc(Br)cc2)O1,-0.295,0.246,-0.0761,0.289,0.0429,-0.482,-0.293,-0.78 (inactive),0.133,-0.0994
CCN1C(=O)[C@H]2[C@H]3[C@H](O)[C@H](O)CC(=NNC(=O)OCc4ccccc4)[C@@H]3CC[C@H]2C1=O,0.18,-0.287,-0.153,0.0519,-0.311,-0.003,-0.514,0.639 (inactive),0.302,-0.249
C=CCOCC1CN2[C@@H](CC[C@@H](C)[C@@H]2c2ccc(Br)cc2)C(=O)O1 (stereo not given in full),-0.155,0.0527,-0.16,-0.204,-0.619,-0.391,-0.479,-0.0613 (inactive),-0.546,-0.0994
CC(C)[C@@H](OCc1ccccc1)[C@H](C)C=NO[C@@H](C)c1cn([C@H](CO)Cc2ccccc2)nn1,-0.474,0.384,0.491,0.175,0.301,-0.236,-0.419,0.193 (inactive),0.155,-0.175
O=C1[C@H]2[C@H]3[C@H](O)[C@H](O)CC(=NO[C@@H]4O[C@H](CO)[C@@H](O)[C@H](O)[C@H]4O)[C@H]3CC[C@H]2C(=O)N1C[C@@H]1CCCO1,-0.151,1.07,-0.121,0.126,0.57,-0.506,-0.744,0.189 (inactive),0.045,-0.0994
CC(C)=CCCC(C)=CCON=C1C[C@@H](O)[C@@H](O)[C@@H]2[C@@H]3C(=O)N(c4cccc(Oc5ccccc5)c4)C(=O)[C@@H]3CC[C@H]12,-0.304,-0.0323,-0.0296,0.0259,0.206,0.691,0.877,0.122 (inactive),0.305,0.06
COC(=O)[C@H](C)NC(=O)CCC1CC(OC(=O)NCCc2ccc(F)cc2)CC2(CCCC(COC(=O)NCc3ccccc3)O2)O1 (stereo not given in full),-0.749,-0.126,0.0002,0.677,1.06,0.648,0.964,1.61 (inactive),0.65,-0.305
CCO[C@H](c1cc(OC)cc([N+](=O)[O-])c1OC)[C@H](C)[C@@H](OC)[C@H](C)C=CCC(=O)OC,0.0456,0.32,-0.0241,-0.105,0.174,0.339,0.66,-0.0602 (inactive),0.414,-0.317
CC(CCN1CCCCc2nc(C)c(C)cc21)=NOC[C@@H](O)[C@H]1O[C@@H]2OC(C)(C)O[C@@H]2[C@H]1O,-0.368,0.454,-0.138,0.188,-0.224,0.459,0.0465,0.442 (inactive),-0.346,-0.136
CC(=O)OC[C@H]1O[C@H](CC=NOCC[C@@H]2C=C[C@H](OC(C)=O)[C@@H](COC(C)=O)O2)C=C[C@@H]1OC(C)=O,-0.544,1.16,-0.13,0.414,0.29,-0.254,0.537,1.06 (inactive),0.425,0.0623
CO[C@H]1COC(=O)[C@H](C)COC(=O)[C@H](C)NC(=O)CC=C[C@H]1C,-0.874,1.28,-0.145,0.37,0.127,-0.575,0.887,-0.592 (inactive),0.0261,0.124
CC(C)[C@H](NC(=O)OC(C)(C)C)[C@@H](O)CC(=O)C(C)(C)C,-0.507,0.205,0.0103,0.209,0.541,-0.144,-0.295,0.46 (inactive),0.0986,0.107
CCOC(=O)[C@H](Cc1ccccc1)NC(=O)CCC1CC(OC(=O)NCCc2ccc(F)cc2)CC2(CCCC(COC(=O)NCCOc3ccccc3)O2)O1 (stereo not given in full),-0.493,1.34,-0.129,0.813,1.17,0.843,1.03,-0.997 (inactive),0.564,0.162
COC(=O)CC=C[C@@H](C)[C@@H](C=NOC(C)CN1CCCCc2nc(C)c(C)cc21)OC (stereo not given in full),-0.0416,2.43,-0.175,-0.425,-0.229,0.33,0.987,0.739 (inactive),0.286,-0.206
O=C1[C@H]2[C@H]3[C@H](O)[C@H](O)CC(=NOC[C@@H](O)COCc4ccco4)[C@@H]3CC[C@H]2C(=O)N1Cc1ccccc1,-0.645,0.389,-0.171,-0.0702,0.0535,0.39,1.24,0.668 (inactive),0.248,-0.115
